Screening results from PubChem.
Rows were chosen to be rich in hits. Some 1.7% of all compounds tested hit in one or more screens of this group.
USP1-UAF1 inh: Inhibitors of USP1/UAF1: Primary Screen; Ubiquitin carboxyl-terminal hydrolase 1 (Homo sapiens), O94782; recombinant USP1/UAF1, Ub-Rhodamine cleavage fluorescence; Potency, µM (series often up to 57.1 µM), for inactives: at the top dose activity change, negative = inhibition, actives largely listed as inhibitors; 390,000 tested, 0.23% active; active means well fitted inhibition curve with a large enough effect; inconclusive means small, poorly fitted or top-dose-only effect; inactive means no such curve, though single readings can be large or run the other way; further: potency means the concentration at half of the fitted maximal effect; nearly all actives have a fitted effect of over 60% in size
Target sequence (O94782 whole entry, looked up): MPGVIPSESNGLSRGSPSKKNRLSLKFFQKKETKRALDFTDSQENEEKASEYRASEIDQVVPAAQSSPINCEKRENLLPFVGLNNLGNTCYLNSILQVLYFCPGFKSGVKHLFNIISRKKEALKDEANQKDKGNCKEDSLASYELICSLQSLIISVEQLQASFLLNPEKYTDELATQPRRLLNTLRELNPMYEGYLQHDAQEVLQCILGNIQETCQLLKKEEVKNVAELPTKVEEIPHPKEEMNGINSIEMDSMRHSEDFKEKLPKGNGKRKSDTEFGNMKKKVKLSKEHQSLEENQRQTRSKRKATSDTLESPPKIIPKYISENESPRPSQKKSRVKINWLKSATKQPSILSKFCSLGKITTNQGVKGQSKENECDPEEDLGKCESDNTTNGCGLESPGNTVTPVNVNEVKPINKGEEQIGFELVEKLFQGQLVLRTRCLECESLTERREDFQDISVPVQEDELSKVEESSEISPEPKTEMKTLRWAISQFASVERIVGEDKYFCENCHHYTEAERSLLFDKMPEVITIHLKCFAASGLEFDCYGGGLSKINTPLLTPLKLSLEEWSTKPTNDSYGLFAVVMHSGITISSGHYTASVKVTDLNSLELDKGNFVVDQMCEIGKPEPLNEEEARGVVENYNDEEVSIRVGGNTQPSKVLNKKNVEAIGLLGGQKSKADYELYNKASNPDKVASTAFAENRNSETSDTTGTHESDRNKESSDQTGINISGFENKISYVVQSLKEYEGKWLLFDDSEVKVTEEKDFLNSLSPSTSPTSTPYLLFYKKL
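In this screen, compounds sit with the deubiquitinase complex (1nM) for 15 min at room temperature before Ub-Rho is added at 150nM final. Fluorescence rise is then followed for 6 reads every 60 seconds.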
FBPA coupling cs: qHTS Assay for Inhibitors of Fructose-1,6-bisphosphate Aldolase from Giardia Lamblia: Coupling assay counterscreen; coupling enzyme system counterscreen, AmpLite Red fluorescence; 290,000 tested, 0.67% active; activity change, negative = inhibition, % at 58.2 µM, hits read low; in the data active means activity change below about -30%
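First, compound is pin-transferred into glyceraldehyde-3-phosphate coupling-enzyme reagent at 57.5 uM final and held 10 min at RT. Next, substrate, coupling system and AmpLite Red are added. After 20 min RT, fluorescence (525/598 nm) is read.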
hERG WT inh: qHTS for Inhibitors of KCHN2 3.1: Wildtype qHTS; U2OS, BacMam KCNH2, thallium flux FluxOr; stronger effect = lower value; activity change, % at 1.84 µM; 340,000 tested, 0.37% active; AID 720551, 2013;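 active means maximum activity change below -70%; inconclusive means maximum activity change between -70% and -50%; inactive means maximum activity change above -50%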
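U2OS cells were transduced with wild-type KCNH2 virus (2.03 x 10^8 / mL) for 4 h at room temperature, then cultured overnight at 37 C. Thallium flux was read with FluxOr dye. Rate constants were normalized to DMSO controls.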
KCNH2 3.1 block: qHTS for Inhibitors of KCHN2 3.1: Mutant qHTS. Potassium voltage-gated channel subfamily H member 2, brain isoform KCNH2 3.1 (human). U2OS KCNH2 3.1, thallium flux FluxOr; stronger effect = lower value. activity change, % (tested at about 1.8 µM). 340,000 tested, 0.95% active. AID 720553, 2013;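 active means maximum activity change below -70%; inconclusive means maximum activity change from -70% to -50%; inactive means maximum activity change above -50%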;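 further: thallium influx rate constant from kinetic fluorescence after stimulation buffer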
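We transduce U2OS cells with the mutant 3.1 virus, culture them overnight, load FluxOr with Red40 quencher for 45 min, then add stimulation buffer and read kinetically for 2 min to derive a normalized rate constant.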
Giardia kill: Small Molecules that selectively kill Giardia lamblia: qHTS. Giardia lamblia trophozoite viability. activity change, % at 7.66 µM, hits read low. 340,000 tested, 0.15% active. AID 540267, 2011; in the data active means activity change below about -80%; inconclusive means between about -30% and that limit;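 further: parasites exposed to compound for two days anaerobically before the ATP read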
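ATP-content bioluminescence gauges trophozoite survival. Cells (100/well) receive compound and incubate anaerobically for 48 hrs at 37 deg C; detection reagent follows for 15-30 min at room temperature.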
* hit, by the source's call; i = inactive; u = inconclusive; x = no result given. On the % scale 0 is the no-effect control and ±100 the full control effect.

SMILES	USP1-UAF1 inh	FBPA coupling cs	hERG WT inh	KCNH2 3.1 block	Giardia kill
CCc1ccccc1N(C)S(=O)(=O)c1ccc2[nH]cc(C(=O)NCCOC)c(=O)c2c1	-7%	x	x	x	x
CC#CCN1c2ccccc2[C@]23C[C@@H](C(=O)OC)N(C(=O)CC(C)C)C2=NC(C(=O)OC)=C(C(=O)OC)[C@H]13	x	0	x	x	x
CC(C)(C)c1ccc(C(=O)Nc2nnc(SCC(=O)NCC3CCCO3)s2)cc1 (configuration not stated)	-14%	x	10	2	-93*
O=C(Nc1cccc2ccccc12)/C(=C\c1cccc([N+](=O)[O-])c1)NC(=O)c1cccs1	-1%	1	-103*	-86*	15
CCOC(=O)N/N=C\c1ccc(OC(=O)c2ccco2)cc1	-15%	3	-154*	-3	-6
O=[N+]([O-])c1ccccc1CN1CCN(Cc2ccc3ccccc3c2)CC1	-17%	4	4	-80*	5
COc1cc(NCc2ccc3nc(N)nc(N)c3c2C)cc(OC)c1OC	x	-46*	x	x	x
Cc1noc2ncnc(N3CCCC(C(=O)NC(C)C)C3)c12 (configuration not stated)	-4%	x	x	x	x
CC(C)(C)C1=CC(=O)C(=O)C(C(C)(C)C)=C1	-19%	-48*	x	-5	-9
Cc1ccc(C(=O)N/C(=C/c2cccs2)C(=O)NCCCn2ccnc2)cc1	-13%	2	-209*	-82*	-15
COc1ccc(OC)c(/C=N/NC(=O)CNC(=O)c2cccc3ccccc23)c1	-24%	-34*	0	8	2
Cc1ccc(CN2CCC(c3cc(-c4ccc(Cl)cc4)n[nH]3)CC2)cc1	-21%	-1	-84*	-102*	-20
Cc1ccc(Nc2nc(N)nc(CN3CCN(c4ccccc4F)CC3)n2)cc1	-16%	2	25	-86*	-23
COc1ccc(NC(=O)CN2CCN(CC(=O)Nc3ccccc3Cl)CC2)cc1	-5%	2	-21	-85*	1
CC(Oc1ccccc1)c1ccnc2nc(N3CCOCC3)nn12 (configuration not stated)	-12%	2	i	-12	1
COc1ccc(OC)c2[nH]c(=O)c(CCNS(=O)(=O)c3ccc(Cl)cc3)cc12	-3%	-33*	-7	2	-13
Cc1cc(OCCCCCN2CCCC2)ccc1Cl	-1%	2	75	-86*	-20
CCN(Cc1ccccc1)Cc1c(O)ccc2c(=O)c(-c3ccccc3Cl)coc12	-10%	x	x	x	x
CCCCCCSc1cc(-c2nc3cc(C)ccn3c2NCCCC)ccc1OC	-24%	x	-80*	-111*	-2
CC(C)n1cc(/C=C/c2cc[n+](C)cc2)c2ccccc21	32µM*	-33*	-7	3	3
CC(=O)Nc1ccc(NC(=O)c2c([N+](=O)[O-])c(C(C)(C)C)nn2C)cc1	-15%	1	-4	-18	-13
O=c1cc(-c2ccccc2)[nH]c2ccc(F)cc12	-27%	1	-12	-98*	10
O=C(Nc1ccccc1)Oc1ccc[nH]c1=O	u	-44*	14	-3	14
CCCCNC(=O)NS(=O)(=O)c1ccc(C(=O)O)cc1	x	-1	x	x	x
CC1=C(c2ccc(C)cc2)S(=O)(=O)NC1=NCc1cccc(F)c1	-6%	x	x	x	x
SMILES	USP1-UAF1 inh	FBPA coupling cs	hERG WT inh	KCNH2 3.1 block	Giardia kill
O=[N+]([O-])c1ccc(N/N=C/c2cccc(O)c2O)c(S(=O)(=O)N2CCOCC2)c1	1%	-10	-6	-2	u
CCOC(=O)c1c(C)oc2c1C(=O)c1ccccc1C2=O	u	-43*	-1	-23	-81*
COc1ncnc2c1ncn2CCCNCC(c1ccccc1)c1ccccc1	-15%	x	-5	15	x
CCc1ccccc1N1CSC2=C(C#N)C(c3cc(OC)c(OC)cc3OC)CC(=O)N2C1 (configuration not stated)	-15%	-52*	-9	6	22
COC(=O)c1[nH]c2ccc(F)cc2c1NC(=O)CCN1CCN(Cc2ccc3c(c2)OCO3)CC1	-20%	-1	7	-16	13
CC(Nc1ccc(-c2nc(-c3ccncc3)no2)cc1[N+](=O)[O-])c1ccccc1 (configuration not stated)	-25%	x	x	x	x
CC(=O)Nc1ccc(S(=O)(=O)NC(C(=O)O)C(C)C)cc1 (configuration not stated)	-2%	x	-5	-72*	-11
O=c1ccn(-c2cccc(C(F)(F)F)c2)nc1-c1ccn(-c2ccccc2F)n1	-11%	-43*	-2	1	0
COC(=O)N1C2CC3(C)C=C(C)OC1(C)C3c1ccccc12 (configuration not stated)	x	-1	x	x	x
CC12CCC(C(=O)Nc3ncc([N+](=O)[O-])s3)(OC1=O)C2(C)C (configuration not stated)	3%	1	18	20	-86*
COc1ccccc1CCn1c(=O)c(-c2ccc(F)c(F)c2)nc2cncnc21	x	2	x	x	x
N#Cc1ccc(C(=O)N(Cc2ccco2)Cc2cccs2)cc1	x	x	x	x	8
Cc1ccc(C(=O)N/C(=C\c2cccs2)C(=O)NCCCn2ccnc2)cc1	-10%	1	-181*	-99*	14
COc1c(O)cc2c(c1O)[C@@H]1O[C@H](CO)[C@@H](O)[C@H](O)[C@H]1OC2=O	-3%	-1	-5	5	-18
O=C(O)CCCNc1cc(N2CCC3(CC2)OCCO3)c2noc3c2c1C(=O)c1ccccc1-3	x	-39*	x	x	x
O=C(COC(=O)c1n[nH]c(=O)c2ccccc12)Nc1ccccc1	-3%	x	4	17	27
O=C(c1ccc([N+](=O)[O-])o1)N1CCN(c2nc3c(Cl)cccc3s2)CC1	-19%	x	4	-20	u
O=C(CCn1nc(-c2ccc(Cl)cc2)ccc1=O)NCCc1ccccc1	-27%	x	x	x	x
Cc1cc(C)c(S(=O)(=O)N2CCN(Cc3nc4ccc(C)cc4o3)CC2)c(C)c1	-35%	x	x	x	x
CC(/C=N/NC(=O)c1ccc(CN2c3cccc4cccc(c34)S2(=O)=O)cc1)c1ccccc1 (configuration not stated)	-5%	0	1	-84*	-6
O=C1NC[C@H](Cc2ccccc2)N(CC2CCN(CCc3ccc(-c4ccccc4)cc3)CC2)C1=O	-19%	x	-43	-93*	-5
